Screening data as filed in PubChem BioAssay.
Rows were chosen to be rich in hits. Some 17% of all compounds tested hit in one or more screens of this group.
TDP1 cell CPT: qHTS for Inhibitors of human tyrosyl-DNA phosphodiesterase 1 (TDP1): qHTS in cells in presence of CPT. chicken DT40 Tdp1-/-;hTDP1 cells + 20 nM CPT, ATP luminescence, 48 h. AID 686979, 2013. 420,000 tested, 12% active. Potency, µM (titrated, usually from 46.2 µM), usual class: inhibitors; note: nearly all actives have a fitted effect of over 55% in size
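Cell growth measured by CellTiter-Glo luminescence after a minimum 48 h, 37 C compound exposure with 20 nM CPT in Tdp1-knockout DT40 cells stably expressing hTDP1, seeded 400/well; qHTS titration format.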
TGFb SMAD3 inh: qHTS for Inhibitors of TGF-b. 410,000 tested, 1.2% active. HepG2 CAGA-GFP TGF-b/SMAD3 reporter, GFP fluorescence, 18 h; TGF-beta stimulated, 500 pg/mL final. Potency, µM (titrated, usually from 46.1 µM), most hits filed as inhibitors; note: nearly all actives have a fitted effect of over 65% in size
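Using HEPG2 CAGA-GFP reporter cells at 1000 cells/well, we pinned test compounds, stimulated with recombinant TGF-beta (500 pg/mL final) and measured total well GFP after 18 h.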
HT1080 IDH1KD tx: qHTS for induction of synthetic lethality in tumor cells producing 2HG: qHTS for the HT-1080-IDH1KD cell line | HT-1080 IDH1 knockdown viability, ATP luminescence, 48 h | AID 686971, 2013 | 360,000 tested, 2% active | Potency, µM (titrated, usually from 46.1 µM), hits mostly cytotoxic
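Cytotoxicity counter-line: IDH1KD HT-1080, 48 h, CellTiter-Glo. Curves classed by r2, magnitude and activity.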
DT40 TDP1 no CPT: qHTS for Inhibitors of human tyrosyl-DNA phosphodiesterase 1 (TDP1): qHTS in cells in absence of CPT | Potency, µM (highest dose often 46.2 µM), usual class: inhibitors | DT40 Tdp1-/- hTDP1 cells, no CPT, ATP luminescence, 48 h | AID 686978, 2013 | 420,000 tested, 15% active; note: nearly all actives have a fitted effect of over 55% in size
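Growth of hTDP1-complemented DT40 Tdp1-knockout cells is measured by ATP luminescence after at least 48 hr compound exposure at 37 °C, with DMSO substituting for the 20 nM CPT used in the parallel screen.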
HepG2 tox: qHTS for Inhibitors of TGF-b: Cytotox Counterscreen; HepG2 CAGA-GFP viability, ATP luminescence, 18 h; Potency, µM (highest dose often 46.1 µM), hits mostly cytotoxic; 410,000 tested, 0.76% active; AID 588856, 2011
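CellTiter-Glo luminescence gave cytotoxicity after 18 hours at 37 degrees C. The cells were HepG2 CAGA-GFP in 1% FBS DMEM, stimulated with 500 pg/mL TGF-beta after compound addition. %Activity was normalised to no-cell wells (complete cell-killing) and DMSO (no toxicity), and curves were fitted and classified.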
HT1080NT lethal: qHTS for induction of synthetic lethality in tumor cells producing 2HG: qHTS for the HT-1080-NT fibrosarcoma cell line | HT-1080-NT fibrosarcoma viability, CellTiter-Glo ATP luminescence, 48 h | Potency, µM (highest dose often 46.1 µM), usual class: cytotoxic | 360,000 tested, 1.6% active;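 note: NT is the 2HG producing partner of a matched IDH1 knockdown line; nearly all actives have a fitted effect of over 55% in size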
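Toxicity toward the 2HG-producing NT line was scored as %Activity, normalised to DMSO and no-cell wells, from CellTiter-Glo luminescence after 48 hours' treatment.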
Each line names hits and unclear results; the compound was inactive in the other large screens. Calls come from the whole dose curve; as a rule, active = well fitted curve in the direction sought with a large enough effect; inconclusive = small, poorly fitted or top-dose-only effect, or another doubt; inactive = no such curve, though single readings can be large; an effect the other way counts as inactive or inconclusive.

C[C@@H](C(=O)NC1CCCC1)N1C(=O)N2CCc3c([nH]c4ccccc34)[C@@]2(C)C1=O	TDP1 cell CPT 20.6µM, DT40 TDP1 no CPT inconclusive
COc1ccc(C(C)(O)c2nc(-c3cccc(NC(C)=O)c3)cs2)cc1 (centres undefined)	TGFb SMAD3 inh inconclusive, DT40 TDP1 no CPT inconclusive
O=C(COc1cccnc1[N+](=O)[O-])N1N=C(c2ccc(Cl)cc2)CC1c1ccco1 (centres undefined)	TDP1 cell CPT inconclusive, HT1080 IDH1KD tx inconclusive, DT40 TDP1 no CPT 2.91µM, HT1080NT lethal inconclusive
COc1ccc(C)cc1Nc1n[n+](-c2ccccc2)c(-c2ccc(N(C)C)cc2)s1	TDP1 cell CPT 10µM, DT40 TDP1 no CPT 21µM
N#CC1(c2ccccc2)CCCN1C(=O)c1ccc(Br)cc1 (centres undefined)	TGFb SMAD3 inh inconclusive
CC(NC(=O)[C@H](C)N1C(=O)N2CCc3c([nH]c4ccccc34)[C@@]2(C)C1=O)c1ccccc1 (some centres undefined)	TDP1 cell CPT 16.4µM, TGFb SMAD3 inh inconclusive, DT40 TDP1 no CPT inconclusive
Cc1cccc(NC(=O)C(Cc2ccccc2)n2cccc2)c1 (centres undefined)	TDP1 cell CPT inconclusive, TGFb SMAD3 inh inconclusive, DT40 TDP1 no CPT inconclusive
Nc1ccc(CCNc2ncnc3c2ncn3[C@@H]2O[C@H](CO)[C@@H](O)[C@H]2O)cc1	DT40 TDP1 no CPT inconclusive
CCCCCC(C)N (centres undefined)	none (no result: TGFb SMAD3 inh, HT1080 IDH1KD tx, HepG2 tox, HT1080NT lethal)
O=C(c1ccc(-c2nc3ccccc3s2)o1)N1CCN(c2ccccc2O)CC1	TDP1 cell CPT 23µM, TGFb SMAD3 inh inconclusive, DT40 TDP1 no CPT 21µM
OC[C@@H]1CN(Cc2ccc3c(c2)OCO3)C[C@H](n2cnc3c(N4CCN(c5ccccc5)CC4)ncnc32)O1	TDP1 cell CPT 18.4µM, DT40 TDP1 no CPT inconclusive
CCCN(CCC)CCNC(=O)c1cc2c(=O)oc3ccc(C)cc3c2s1	TDP1 cell CPT inconclusive, TGFb SMAD3 inh inconclusive, DT40 TDP1 no CPT inconclusive (no result: HT1080 IDH1KD tx, HT1080NT lethal)
Cc1ccc(F)cc1C(=O)N1CCCC1(C)C(=O)NCC(C)C (centres undefined)	HT1080NT lethal inconclusive
Cc1c(C(=O)N(Cc2ccncc2)CC2CCCO2)oc2c(F)cccc12 (centres undefined)	none
O=c1[nH]c2ccccc2nc1-c1nnnn1C1CCCC1	none (no result: TGFb SMAD3 inh, HepG2 tox)
O=C(c1ccc(S(=O)(=O)N2CCCC2)cc1)N1CCCCC1	none
O=C(NCCOC12CC3CC(CC(C3)C1)C2)c1cccc(Br)c1	TDP1 cell CPT inconclusive, TGFb SMAD3 inh inconclusive, HT1080 IDH1KD tx inconclusive, DT40 TDP1 no CPT inconclusive
COc1cc(-c2noc(C)c2C(=O)NCCO)cc(OC)c1OC	none
CCOCCCNC(=O)c1c(NC(=O)c2cc(=O)c3ccccc3o2)sc2c1CCC2	none (no result: HT1080 IDH1KD tx, HT1080NT lethal)
Cc1ccc(C(=O)CSc2nc3cc(S(=O)(=O)N4CCOCC4)ccc3o2)cc1	TDP1 cell CPT 18µM, DT40 TDP1 no CPT inconclusive
O=C(CS(=O)(=O)Cc1ccccc1)N1CCN(Cc2ccc3c(c2)OCO3)CC1	TDP1 cell CPT inconclusive, DT40 TDP1 no CPT inconclusive
Cc1sc2ncnc(NCC(c3ccco3)N(C)C)c2c1C (centres undefined)	DT40 TDP1 no CPT inconclusive
CN1/C(=C/c2cccc[n+]2CCO)Sc2ccccc21	TDP1 cell CPT inconclusive, DT40 TDP1 no CPT inconclusive
CCOc1ccccc1NC(=S)N1CCC(NC(=O)NC23CC4CC(CC(C4)C2)C3)CC1	TGFb SMAD3 inh inconclusive, DT40 TDP1 no CPT inconclusive
CCc1ccc(Nc2ncc3c(n2)CC(c2ccc(OC)cc2)CC3=O)cc1 (centres undefined)	TDP1 cell CPT inconclusive, HT1080 IDH1KD tx inconclusive, DT40 TDP1 no CPT 16µM, HT1080NT lethal inconclusive
COc1ccc(/C=C/C(=O)c2ccc3ccccc3c2O)cc1CN1CCOCC1	TDP1 cell CPT inconclusive, DT40 TDP1 no CPT 18.4µM
COc1ccc(N2CCN(c3ncnc4sc(C(=O)NCC5CCCO5)c(C)c34)CC2)cc1 (centres undefined)	TDP1 cell CPT inconclusive, DT40 TDP1 no CPT 23.1µM
COC(=O)c1ccc(OCCN2C3=NCCN3c3ccccc32)cc1	TDP1 cell CPT inconclusive, HT1080 IDH1KD tx inconclusive, DT40 TDP1 no CPT inconclusive
COc1ccc(C)cc1NC(=O)Cn1c(=O)oc2cc(S(=O)(=O)N3CCCCCC3)ccc21	TDP1 cell CPT 16µM, DT40 TDP1 no CPT 12µM (no result: HT1080 IDH1KD tx, HT1080NT lethal)
CC(C)C[C@H](NC(=O)c1nc[nH]c1C(=O)N[C@@H](CC(C)C)C(=O)OCc1ccccc1)C(=O)OCc1ccccc1	TDP1 cell CPT 23µM, TGFb SMAD3 inh inconclusive, HT1080 IDH1KD tx inconclusive, DT40 TDP1 no CPT 26µM, HT1080NT lethal inconclusive
Cc1cc(/C([O-])=C(/C(=S)Nc2ccc(F)cc2)[n+]2ccccc2)c(C)n1Cc1ccccc1Cl	TDP1 cell CPT 21µM, DT40 TDP1 no CPT 23µM
O=C1[C@H]2[C@@H](c3ccc(F)cc3)N3C(=O)N(c4cccc(Cl)c4)C(=O)[C@@]3(Cc3ccc(Cl)cc3)[C@H]2C(=O)N1C1CCCCC1	TDP1 cell CPT 16µM, DT40 TDP1 no CPT inconclusive
CCC1=Nc2cc(C(=O)NC3CCC(C)CC3)ccc2Sc2ccc(C)cc21 (centres undefined)	TDP1 cell CPT 1.3µM, TGFb SMAD3 inh inconclusive, DT40 TDP1 no CPT 0.65µM (no result: HT1080 IDH1KD tx, HT1080NT lethal)
O=C(CCCCn1c(=O)c2ccccc2n(CC(=O)Nc2ccc(F)cc2F)c1=O)NCCc1ccccc1	none (no result: HT1080 IDH1KD tx, HT1080NT lethal)
Cc1cc(N2CCN(C(C(=O)NC3CCCC3)c3ccco3)CC2)c2ccccc2n1 (centres undefined)	TDP1 cell CPT 21µM, DT40 TDP1 no CPT 23µM (no result: TGFb SMAD3 inh, HepG2 tox)
CC(=O)c1cc(-c2ccccc2)n(CC(=O)N2CCN(C3CCCC3)CC2)c1C	TDP1 cell CPT inconclusive, DT40 TDP1 no CPT 23µM
COCCCN1C(=O)C(CC(=O)NCCN2CCOCC2)CC(C(=O)N(C(C)C)C(C)C)=C1C (centres undefined)	DT40 TDP1 no CPT inconclusive
CCOc1ccc(Oc2ccc(NS(=O)(=O)c3ccc(CCC(=O)O)cc3)cc2)cc1	DT40 TDP1 no CPT inconclusive
COc1ccc(C2=NOC(C(=O)NCc3ccc(F)cc3)C2)cc1 (centres undefined)	TDP1 cell CPT 2.3µM, HT1080 IDH1KD tx inconclusive, DT40 TDP1 no CPT 2.3µM, HT1080NT lethal inconclusive
COc1ccc(NC(=O)CN2C(=O)C3CC=CCC3C2=O)cc1Cl (centres undefined)	none
CCC(=O)N1Cc2cc(C(=O)NCCOC)nc(-c3cccc(-c4ccc(C#N)cc4)c3)c2[C@H]1CCO	DT40 TDP1 no CPT inconclusive (no result: TGFb SMAD3 inh, HepG2 tox)
Cc1nn(C)c(Oc2ccccc2)c1CCNC(=O)C(C)(C)C	none
COc1ccc(NC(=O)c2ccc(-c3ccccc3)cc2)cc1S(=O)(=O)N1CCOCC1	none
CCCCN(CCCC)CCNC(=O)Cn1nc(CC)n2c(cc3sc(C)cc32)c1=O	TDP1 cell CPT 15µM, DT40 TDP1 no CPT 16µM (no result: HT1080 IDH1KD tx, HT1080NT lethal)
CCOC(=O)C1=C(C)N=c2s/c(=C\c3ccc(O)c([N+](=O)[O-])c3)c(=O)n2C1c1ccccc1OC (centres undefined)	DT40 TDP1 no CPT 18µM, HT1080NT lethal inconclusive
